The list is not random: actives were taken first. Their share in the collection is about 4.5%.
TSHR agonist: activates the human thyroid stimulating hormone receptor | AID 926 | 73,000 compounds, 0.48% hits | HEK293-CNG-TSHR cells (CNG channel as cAMP sensor), membrane potential dye, cAMP | P16473 | Potency, µM (highest dose often 57.1 µM), inactives show top-dose activation, hits mostly activators; active = well fitted activation curve with a large enough effect in the main read-out, with a control signal flat, not every such curve was filed as active; inconclusive = small, poorly fitted or top-dose-only effect, or a change in a side signal; inactive = no such curve, though single readings can be large or run the other way; % of control where 0% means no effect;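 also: the control signal comes from parental cells without the receptor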
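HEK 293 cells stably expressing TSHR and a cAMP-gated CNG channel; parental CNG-only cells as counterscreen. Cells preloaded 60 min with membrane potential dye plus 100 uM RO 20-1724, then compound 30 min; fluorescence read at 590 nm.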
GBA activity: human lysosomal glucosylceramidase modulation; P04062; purified enzyme, resorufin glucoside fluorescence (screen aimed at inhibitors), 20 min; Potency, µM; 48,000 compounds, 1.1% hits; AID 360; in the data active = potency below about 15 µM; inconclusive = mostly about 16 µM to 33 µM;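 also: the screen sought inhibitors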
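Wild-type enzyme at 0.2 nM final in 50mM citric acid/KH2PO4, 10mM sodium taurocholate, 0.01% tween-20, pH 5.9, with resorufin beta-D-glucopyranoside at 30 uM final. Compounds titrated, 20 min at RT, red fluorescence read; AC50 from titration.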
HEK293 cAMP ctrl: parental HEK293 cAMP activation (counter-screen); 73,000 compounds, 2.5% hits; AID 938; Potency, µM (highest dose often 57.1 µM), without a hit: at the highest dose activation, most hits filed as activators; parental HEK293 CNG cAMP sensor, membrane potential fluorescence; also: % of control where 0% means no effect; nearly all actives have a fitted effect of over 55% in size
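Counterscreen for endogenous-receptor signalling: CNG-channel HEK 293 cells report cAMP rise by membrane depolarization. After 60 min dye equilibration with 100 uM RO 20-1724, compounds incubated 30 min before bottom-read fluorescence at 590 nm.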
ERK AVP block: blocks ERK signaling stimulated by vasopressin; HEK293-V1b, vasopressin-stimulated pERK AlphaScreen; Potency, µM (doses to about 57.5 µM), for inactives: at the highest dose activity, negative = inhibition, most hits filed as inhibitors; 72,000 compounds, 0.99% hits; AID 995; also: % is scaled to controls: 0 for no effect and ±100 for the full control effect; nearly all actives have a fitted effect of over 55% in size
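Phosphorylated ERK1/2 detected via AlphaScreen bead proximity in lysates of V1b-expressing HEK293 cells given 25 nM vasopressin for 5 min after 30 min compound exposure (37 °C). AC50 from Hill equation; basal DMSO 0%, vasopressin 100%.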
Caspase-1 inhib: caspase-1 (human) inhibition, allosteric or competitive | P29466 | Caspase-1 enzyme, Ac-WEHD-AFC fluorogenic rate | Potency, µM (doses to about 57.5 µM), for the others: top-dose activity change, negative = inhibition, usual class: inhibitors | 75,000 compounds, 0.03% hits;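 also: plate controls were vehicle for no effect and no substrate for full effect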
Target sequence (P29466 120-297 limits assumed): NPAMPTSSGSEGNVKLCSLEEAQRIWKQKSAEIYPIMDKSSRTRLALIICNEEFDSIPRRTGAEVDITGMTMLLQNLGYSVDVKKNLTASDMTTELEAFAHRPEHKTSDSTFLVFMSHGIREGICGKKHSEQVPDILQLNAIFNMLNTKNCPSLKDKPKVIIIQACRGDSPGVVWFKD
Target sequence (P29466 317-404 limits assumed): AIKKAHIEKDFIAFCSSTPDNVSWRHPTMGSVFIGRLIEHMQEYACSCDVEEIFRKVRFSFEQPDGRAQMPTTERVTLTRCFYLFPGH
Casp7 inh: caspase-7 (human) inhibition, allosteric or competitive; P55210; recombinant caspase-7, Ac-DEVD-AFC fluorescence rate; Potency, µM (highest dose often 57.5 µM), without a hit: at the highest dose activity change, negative = inhibition, usual class: inhibitors; 75,000 compounds, 0.02% hits; active = well fitted inhibition curve with a large enough effect in the main read-out, with a control signal flat, not every such curve was filed as active; inconclusive = small, poorly fitted or top-dose-only effect, or a change in a side signal; also: % of control where 0% means no effect
Target sequence (P55210 24-198 limits assumed): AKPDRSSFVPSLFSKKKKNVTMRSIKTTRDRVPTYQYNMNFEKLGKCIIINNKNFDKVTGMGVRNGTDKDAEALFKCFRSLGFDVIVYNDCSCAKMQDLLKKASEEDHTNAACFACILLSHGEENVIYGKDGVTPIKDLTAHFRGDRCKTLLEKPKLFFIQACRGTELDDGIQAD
Target sequence (P55210 207-303 limits assumed): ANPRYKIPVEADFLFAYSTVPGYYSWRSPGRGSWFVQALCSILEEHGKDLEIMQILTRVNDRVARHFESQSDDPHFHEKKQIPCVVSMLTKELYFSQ
* hit, by the source's call; ? = inconclusive; . = no result given; [ ] = another dose, or the depositor's remark. Unless noted, calls follow the shape of the dose curve; as a rule, active = well fitted curve in the direction sought with a large enough effect; inconclusive = small, poorly fitted or top-dose-only effect, or another doubt; inactive = no such curve, though single readings can be large; an effect the other way counts as inactive or inconclusive. Potency is read from the fitted curve at half-maximal effect.

SMILES	TSHR agonist	GBA activity	HEK293 cAMP ctrl	ERK AVP block	Caspase-1 inhib	Casp7 inh
COc1ccc(C2=Nn3c(nnc3-c3ccccc3OC)SC2)cc1OC	10µM*	>77	25%	5µM*	0%	-4%
O=C1OC2(c3cc(Br)c(O)c(Br)c3Oc3c2cc(Br)c(O)c3Br)c2c(Cl)c(Cl)c(Cl)c(Cl)c21	?	.	16µM*	?	?	-14%
c1ccc2[nH]c(CN3CCN(c4ncnc5c4oc4ccccc45)CC3)nc2c1	11%	>77	0%	13µM*	-3%	-2%
CCC(Sc1nc(C)cc(=O)[nH]1)C(=O)Nc1nnc(C)s1 (stereo not given)	-1%	>77	0%	-5%	0%	0%
COc1ccc(OC)c([C@H]2Nc3ccccc3NC3=C2C(=O)CC(C)(C)C3)c1Br	-5%	.	-14%	.	.	.
Nc1ccc(-c2nc3ccc(-c4nc5ccc(N)cc5[nH]4)cc3[nH]2)cc1	.	.	.	13µM*	3%	-7%
CC(CC(=O)O)(CC(=O)O)C(=O)O	?	.	?	-14%[11.5 µM]	-2%[11.5 µM]	4%[11.5 µM]
COC(=O)c1cc(CSc2nnc(-c3ccccc3)c(-c3ccccc3)n2)oc1C	5%	>77	20%	7%	-3%	-2%
CN1CCc2c(cc(O)c(O)c2Cl)[C@H](c2cccc(Cl)c2)C1	?	.	?	7%	-1%	-1%
CO[C@@H]1/C=C\O[C@]2(C)Oc3c(C)c(O)c4c(O)c(c(/C=N\N5CCN(C)CC5)c(O)c4c3C2=O)NC(=O)/C(C)=C\C=C/[C@H](C)[C@H](O)[C@H](C)[C@H](O)[C@H](C)[C@H](OC(C)=O)[C@@H]1C	-10%	.	-8%	.	.	.
O=C(NC12CC3CC(CC(C3)C1)C2)N1CCN(C(=O)C2CCCO2)CC1 (stereo not given)	-2%	>77	0%	-10%	0%	0%
CC(C)(C)OC(=O)NCCCCCc1nnc(SCC(=O)Nc2cccc(Cl)c2)o1	?	.	?	25µM*	-1%	-2%
Cc1cccc(CNc2ncnc3ccc(-c4cccc(NS(C)(=O)=O)c4)cc23)c1	.	.	23%	25µM*	-3%	-3%
COc1cccc(C2C=C(c3ccc(Br)s3)Nc3ncnn32)c1OC (stereo not given)	20µM*	>77	14%	-4%	.	?
O=Nc1c(-c2c(O)[nH]c3cc(Br)ccc23)[nH]c2ccccc12	.	.	.	10µM*	-5%	-2%
c1ccc2nc(N3CCCC3)c(N3CCCC3)nc2c1	?	>77	?	87%	.	?
COc1ccc(CC(=O)Nc2cccc(-c3nnc(-c4cccc(C)c4)o3)c2)cc1OC	?	11*	?	3.2µM*	-3%	-2%
CCN(C(=O)c1cc2cc3ccc(C)cc3nc2o1)c1ccc(OC)cc1	?	>77	40µM*	3%	-2%	-2%
COc1ccc(C2=Nn3c(nnc3-c3ccc(OC)cc3)SC2)cc1	?	?	?	10µM*	-2%	-2%
C[C@@H](C(=O)O)c1ccc(N2Cc3ccccc3C2=O)cc1	-3%[25.6 µM]	.	15%[25.6 µM]	-5%[25.7 µM]	1%[25.7 µM]	1%[25.7 µM]
Cc1ccccc1-c1ccc2ncnc(NCCN3CCOCC3)c2c1	?	.	?	25µM*	-11%	-20%
CC(C)(C)NC(=O)NC(=O)COC(=O)COc1ccc2c(c1)CCC2	5%	>77	17%	11%	-1%	-1%
COc1ccc(C(=O)N2CCC[C@@]3(CCN(c4ccncc4)C3)C2)cc1	20%	.	11%	3%	1%	0%
NC(=O)CCn1nc(-c2ccccc2)c2ccccc2c1=O	-8%	>77	7%	-24%	2%	0%
CCN1C(=O)CC(N2CCN(c3ccc(C(=O)c4ccccc4)cc3)CC2)C1=O (stereo not given)	14%	>77	12%	16µM*	-2%	-1%
SMILES	TSHR agonist	GBA activity	HEK293 cAMP ctrl	ERK AVP block	Caspase-1 inhib	Casp7 inh
CCCNC(=O)OC[C@@H]1O[C@H](CCO/N=C\[C@@H](C)[C@H](OCc2ccccc2)C(C)C)C=C[C@@H]1Oc1ccc(OC)cc1	4%[11.4 µM]	.	5%[11.4 µM]	33%[11.5 µM]	-3%[11.5 µM]	-1%[11.5 µM]
Cn1c(SCC(=O)NC2CCCC2)nnc1-c1ccc(S(=O)(=O)N2CCOCC2)cc1	?	>77	25µM*	-6%	0%	-1%
CC(=O)N1CCN(c2ccc(NCc3ccc(C)cc3)cc2)CC1	1%	12*	1%	-28%	-1%	2%
Cc1ccccc1OC1C=CC(C#Cc2ccc(Br)cc2)OC1CO (stereo not given)	-1%[11.4 µM]	.	-5%[11.4 µM]	2%[11.5 µM]	-5%[11.5 µM]	-8%[11.5 µM]
COc1cccc(C(=O)Nc2cccc(-c3nc4ncccc4o3)c2C)c1	?	.	16µM*	-15%	-2%	0%
CCC(=O)Nc1nc2ccc(NC(C)=O)cc2s1	-3%	>77	2%	-5%	-2%	1%
Cc1ccc(-n2c(SCC(=O)NCC3CCCO3)nc3n[nH]c(C)c3c2=N)cc1Cl (stereo not given)	7%	14*	4%	1%	1%	0%
Cn1c(=O)c2[nH]c([C@@H]3CC(=O)C[C@H](c4nc5c([nH]4)c(=O)n(C)c(=O)n5C)N3)nc2n(C)c1=O	-1%[11.4 µM]	.	13%[11.4 µM]	?	-2%[11.5 µM]	-3%[11.5 µM]
CN1CCN(c2ncnc3ccc(-c4cccc(NS(C)(=O)=O)c4)cc23)CC1	2%	.	1%	3.2µM*	0%	0%
Cc1nc2ncnn2c(Nc2ccc3c(c2)OCO3)c1Cc1ccccc1	?	>77	25µM*	25µM*	1%	-1%
Cc1ccccc1-c1ccc2ncnc(NCc3cccs3)c2c1	?	.	4µM*	?	?	16µM*
O=C(c1ccccc1)c1ccccc1C(=O)N1CCCC1	23%	>77	5%	-1%	1%	1%
CC1(C)OCC(CSC2=C(SCC3COC(C)(C)O3)C(=O)c3ncccc3C2=O)O1 (stereo not given)	3%	.	2%	16µM*	?	-9%
O=C(NCC(=O)N(Cc1ccc(F)cc1)C(C(=O)NC1CCCC1)c1ccco1)c1ccco1 (stereo not given)	?	>77	16µM*	-12%	1%	0%
Cc1cc(N2CCOCC2)nc2ccc(NC(=O)C3CCC(C)CC3)cc12 (stereo not given)	7%	0.061*	26%	0%	-2%	-2%
Fc1ccccc1COc1cccc(/C=N/n2cnnc2)c1	?	.	32µM*	-27%	0%	-2%
CCCCN1CCc2c([nH]c3c(C)cccc23)C1=O	7%	9.8*	12%	18%	-3%	-4%
O=C(CN1CCOCC1)N1CCc2ccccc2C(c2ccccc2)C1 (stereo not given)	?	>77	?	-13%	1%	1%
COP(=O)(OC)OC(c1ccc(Cl)cc1)P(=O)(OC)OC (stereo not given)	-3%	.	3%	2%	-10%	0%
COc1cccc(Oc2cn[nH]c2-c2ccc(OC)cc2O)c1	?	>77	?	?	-4%	-6%

High-throughput results: PubChem, National Center for Advancing Translational Sciences (NCATS)
